Laboratory results as given in article PMC4081100, “A DNA-binding-site landscape and regulatory network analysis for NAC transcription factors in Arabidopsis thaliana”.

Tests used:
Assay in all cases: universal protein binding microarray (PBM); transcription factors of Arabidopsis thaliana; high values mean tight binding
Details in all cases: protein: recombinant; tags: GST; chain copies: 2; dsDNA, one strand shown
[1] = target: T1, GST-ANAC092(1-176) (Arabidopsis thaliana, UniProt Q9FKA0 1-176)
T1 sequence: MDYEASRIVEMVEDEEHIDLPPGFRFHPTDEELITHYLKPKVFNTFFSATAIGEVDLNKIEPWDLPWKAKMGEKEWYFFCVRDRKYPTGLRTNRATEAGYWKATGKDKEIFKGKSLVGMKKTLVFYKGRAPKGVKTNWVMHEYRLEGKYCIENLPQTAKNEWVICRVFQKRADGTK
Method in brief: (§1)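 Protein amounts were determined by A280 or anti-GST western blot after glutathione–Sepharose 4B purification of GST-tagged proteins induced in cells, with zinc acetate included for zinc-finger proteins. Duplicate runs at 200 to 500 nM final were done on custom all-10-mer Agilent 4 × 180K arrays made double-stranded by primer extension. The normalised enrichment score (E-score) over gapped and ungapped 8-mers is the measure of binding.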

[2] = target: GST-NTL6(1-168) (Arabidopsis thaliana, UniProt Q9SCK6 1-168)
Method in brief: as §1

[3] = target: T2, GST-ANAC019 NAC domain (Arabidopsis thaliana, UniProt Q9C932 14-162)
T2 sequence: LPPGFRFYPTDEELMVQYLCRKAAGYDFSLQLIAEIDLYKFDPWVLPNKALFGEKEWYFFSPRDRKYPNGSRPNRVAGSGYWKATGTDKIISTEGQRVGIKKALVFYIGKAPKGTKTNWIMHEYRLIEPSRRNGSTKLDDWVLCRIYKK
Method in brief: as §1

[4] = target: T3, GST-ANAC055(1-171) (Arabidopsis thaliana, UniProt Q9LDY8 1-171)
T3 sequence: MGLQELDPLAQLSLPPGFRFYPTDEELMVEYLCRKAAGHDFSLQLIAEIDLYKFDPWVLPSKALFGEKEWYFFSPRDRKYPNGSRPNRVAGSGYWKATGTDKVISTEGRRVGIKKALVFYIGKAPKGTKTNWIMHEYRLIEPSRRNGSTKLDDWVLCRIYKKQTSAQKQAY
Method in brief: as §1

[5] = target: T4, GST-ATAF1 NAC domain (Arabidopsis thaliana, UniProt Q39013 7-158)
T4 sequence: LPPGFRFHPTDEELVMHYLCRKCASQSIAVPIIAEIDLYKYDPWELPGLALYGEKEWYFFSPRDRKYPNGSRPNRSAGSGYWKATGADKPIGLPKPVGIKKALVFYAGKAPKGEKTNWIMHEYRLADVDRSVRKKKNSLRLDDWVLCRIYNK
Method in brief: as §1

[6] = target: T5, GST-ANAC092(1-285) full length (Arabidopsis thaliana, UniProt Q9FKA0 1-285)
T5 sequence: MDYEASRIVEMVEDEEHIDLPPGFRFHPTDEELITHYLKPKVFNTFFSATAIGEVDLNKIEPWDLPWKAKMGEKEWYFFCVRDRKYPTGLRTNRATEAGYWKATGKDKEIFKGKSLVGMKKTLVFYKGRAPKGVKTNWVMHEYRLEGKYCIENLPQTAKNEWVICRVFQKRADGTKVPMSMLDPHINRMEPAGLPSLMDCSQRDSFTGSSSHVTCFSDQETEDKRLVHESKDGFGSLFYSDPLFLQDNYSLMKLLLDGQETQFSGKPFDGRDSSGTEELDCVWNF
Method in brief: as §1

[7] = target: T6, GST-NAP(1-166) (Arabidopsis thaliana, UniProt O49255 1-166)
T6 sequence: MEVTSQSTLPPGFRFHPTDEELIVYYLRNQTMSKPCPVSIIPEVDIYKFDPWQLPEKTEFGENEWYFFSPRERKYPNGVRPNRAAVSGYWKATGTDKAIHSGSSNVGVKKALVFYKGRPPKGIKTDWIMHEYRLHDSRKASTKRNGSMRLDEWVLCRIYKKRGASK
Method in brief: as §1

[8] = target: T7, GST-NST2(1-184) (Arabidopsis thaliana, UniProt Q9M274 1-184)
T7 sequence: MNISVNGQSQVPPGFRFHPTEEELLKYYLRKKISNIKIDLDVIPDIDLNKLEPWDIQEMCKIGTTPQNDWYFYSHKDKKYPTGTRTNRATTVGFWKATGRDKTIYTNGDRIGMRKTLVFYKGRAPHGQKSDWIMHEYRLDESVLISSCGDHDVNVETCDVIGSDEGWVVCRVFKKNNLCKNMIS
Method in brief: as §1

[9] = target: T8, GST-NTL8 NAC domain (Arabidopsis thaliana, UniProt Q9XIN7 14-156)
T8 sequence: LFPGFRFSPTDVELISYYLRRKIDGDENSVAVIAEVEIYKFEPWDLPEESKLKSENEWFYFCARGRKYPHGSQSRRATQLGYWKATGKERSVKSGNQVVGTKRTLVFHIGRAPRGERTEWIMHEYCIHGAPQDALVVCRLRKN
Method in brief: as §1

[10] = target: T9, GST-SND1(1-203) (Arabidopsis thaliana, UniProt Q9LPI7 1-203)
T9 sequence: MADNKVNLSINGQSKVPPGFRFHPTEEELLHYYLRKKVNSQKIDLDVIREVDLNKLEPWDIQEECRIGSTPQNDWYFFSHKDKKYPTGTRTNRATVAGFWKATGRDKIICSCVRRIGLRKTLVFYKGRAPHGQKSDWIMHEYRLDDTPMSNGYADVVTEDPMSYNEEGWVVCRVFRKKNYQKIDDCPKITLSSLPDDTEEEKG
Method in brief: as §1

[11] = target: T10, GST-VND3 NAC domain (Arabidopsis thaliana, UniProt Q9FH59 12-162)
T10 sequence: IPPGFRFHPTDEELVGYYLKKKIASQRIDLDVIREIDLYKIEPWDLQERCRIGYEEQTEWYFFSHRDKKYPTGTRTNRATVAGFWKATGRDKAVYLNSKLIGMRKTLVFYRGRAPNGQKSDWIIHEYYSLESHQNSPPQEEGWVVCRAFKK
Method in brief: as §1

[12] = target: T11, GST-VND7 NAC domain (Arabidopsis thaliana, UniProt Q9C8W9 9-158)
T11 sequence: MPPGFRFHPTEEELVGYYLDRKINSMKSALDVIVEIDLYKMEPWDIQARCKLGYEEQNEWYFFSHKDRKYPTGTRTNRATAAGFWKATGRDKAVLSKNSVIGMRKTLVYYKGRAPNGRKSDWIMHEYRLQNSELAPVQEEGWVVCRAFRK
Method in brief: as §1

Sequence of GST-NTL6(1-168) (Q9SCK6 1-168): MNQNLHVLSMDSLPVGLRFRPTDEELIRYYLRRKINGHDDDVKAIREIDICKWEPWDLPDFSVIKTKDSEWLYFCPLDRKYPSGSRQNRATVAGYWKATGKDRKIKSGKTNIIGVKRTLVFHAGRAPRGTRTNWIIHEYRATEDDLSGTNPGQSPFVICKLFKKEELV

Sequence | binding signal [1] [E-score] | binding signal [2] [E-score] | binding signal [3] [E-score] | binding signal [4] [E-score] | binding signal [5] [E-score] | binding signal [6] [E-score] | binding signal [7] [E-score] | binding signal [8] [E-score] | binding signal [9] [E-score] | binding signal [10] [E-score] | binding signal [11] [E-score] | binding signal [12] [E-score]
GTAAGAAA | 0.296 | 0.422 | 0.224 | 0.206 | 0.311 | 0.332 | 0.101 | 0.289 | 0.214 | 0.303 | 0.16 | 0.19
GTACGCAA | 0.482 | 0.121 | 0.445 | 0.411 | 0.407 | 0.487 | 0.456 | 0.394 | 0.0545 | 0.47 | 0.413 | 0.437
CGAGGAAA | 0.0746 | 0.138 | 0.0533 | 0.139 | 0.152 | 0.131 | 0.0581 | 0.0987 | 0.442 | 0.17 | 0.155 | 0.173
TTACTCAA | 0.345 | 0.078 | 0.0697 | 0.0741 | 0.223 | 0.359 | 0.0501 | 0.247 | 0.0629 | 0.445 | 0.165 | 0.126
ACGTAACT | 0.443 | 0.174 | 0.48 | 0.451 | 0.444 | 0.424 | 0.474 | 0.251 | 0.247 | 0.325 | 0.466 | 0.474
AATTGCGT | 0.451 | 0.0568 | 0.394 | 0.395 | 0.319 | 0.46 | 0.432 | 0.294 | 0.0923 | 0.412 | 0.415 | 0.418
ACGTAACC | 0.442 | 0.149 | 0.389 | 0.412 | 0.389 | 0.463 | 0.43 | 0.338 | 0.328 | 0.392 | 0.409 | 0.414
ATTCCGTA | 0.209 | 0.17 | 0.456 | 0.385 | 0.308 | 0.342 | 0.381 | 0.194 | 0.0978 | 0.239 | 0.434 | 0.374
ACGCAACT | 0.472 | 0.105 | 0.477 | 0.433 | 0.416 | 0.472 | 0.478 | 0.39 | 0.0824 | 0.422 | 0.462 | 0.462
GCACGAAA | 0.401 | 0.0615 | 0.253 | 0.197 | 0.165 | 0.441 | 0.245 | 0.0864 | 0.0576 | 0.211 | 0.173 | 0.145
CAAGTTAC | 0.371 | 0.256 | 0.163 | 0.178 | 0.134 | 0.411 | 0.144 | 0.238 | 0.167 | 0.323 | 0.254 | 0.184
CCACGCAA | 0.472 | 0.116 | 0.383 | 0.363 | 0.235 | 0.474 | 0.305 | 0.348 | 0.0836 | 0.41 | 0.354 | 0.337
ATTGAGTA | 0.329 | 0.135 | 0.143 | 0.176 | 0.251 | 0.365 | 0.0897 | 0.312 | 0.129 | 0.404 | 0.282 | 0.258
TAAGCAAA | 0.201 | 0.431 | 0.113 | 0.208 | 0.202 | 0.308 | 0.103 | 0.291 | 0.241 | 0.409 | 0.248 | 0.252
TTACGCAA | 0.484 | 0.18 | 0.447 | 0.335 | 0.375 | 0.484 | 0.442 | 0.437 | 0.18 | 0.495 | 0.457 | 0.468
ACGCAACA | 0.473 | 0.0917 | 0.408 | 0.35 | 0.292 | 0.484 | 0.399 | 0.4 | 0.0984 | 0.467 | 0.347 | 0.406
ACGTAAGC | 0.42 | 0.133 | 0.453 | 0.406 | 0.352 | 0.449 | 0.428 | 0.298 | 0.205 | 0.368 | 0.437 | 0.431
AACGTAAG | 0.32 | 0.196 | 0.132 | 0.213 | 0.255 | 0.366 | 0.204 | 0.262 | 0.124 | 0.436 | 0.289 | 0.226
AAGTAATC | 0.348 | 0.414 | 0.144 | 0.154 | 0.22 | 0.37 | – | 0.285 | 0.328 | 0.347 | 0.188 | 0.136
GTTAAGTA | 0.119 | 0.45 | 0.171 | 0.0947 | 0.218 | 0.123 | – | 0.148 | 0.228 | 0.202 | 0.245 | 0.0716
GGAAGTAA | 0.249 | 0.404 | 0.151 | 0.104 | 0.123 | 0.307 | – | 0.248 | 0.203 | 0.259 | 0.133 | 0.0641
GCGTATAA | 0.375 | 0.0699 | 0.0915 | 0.23 | 0.229 | 0.409 | 0.181 | 0.285 | 0.11 | 0.399 | 0.213 | 0.161
GCGTAAAA | 0.261 | 0.0562 | 0.15 | 0.087 | 0.185 | 0.247 | 0.0952 | 0.239 | 0.107 | 0.407 | 0.197 | 0.174
AGAAGCAA | 0.381 | 0.361 | 0.0522 | 0.119 | 0.0783 | 0.42 | – | 0.284 | 0.218 | 0.382 | 0.109 | 0.234
AACGTAAT | 0.293 | 0.183 | 0.266 | 0.32 | 0.359 | 0.357 | 0.286 | 0.309 | 0.114 | 0.449 | 0.359 | 0.274
AAGGTAAC | 0.233 | 0.309 | 0.141 | 0.185 | 0.142 | 0.285 | 0.151 | 0.232 | 0.441 | 0.188 | 0.154 | 0.194
TACGCCAA | 0.413 | 0.0645 | 0.0981 | 0.172 | 0.309 | 0.439 | – | 0.251 | 0.0846 | 0.454 | 0.171 | 0.244
